# Data: PMC11062922 (Nature Chemical Biology, 2023)
# Where two headings read alike, the source gives them in different places.
# How the values were obtained:
# ABL1 = system: ABL1; design: species or system human, MV4-11 + K-562 + COLO205 + SK-N-BE2 + OVCAR-8; conditions: read-out: apparent Kd, n = 1
# ABL2 = system: ABL2; design: species or system human, MV4-11 + K-562 + COLO205 + SK-N-BE2 + OVCAR-8; conditions: read-out: apparent Kd, n = 1
# BCR = system: BCR; design: species or system human, MV4-11 + K-562 + COLO205 + SK-N-BE2 + OVCAR-8; conditions: read-out: apparent Kd, n = 1
# FYN = system: FYN; design: species or system human, MV4-11 + K-562 + COLO205 + SK-N-BE2 + OVCAR-8; conditions: read-out: apparent Kd, n = 1
# GAK = system: GAK; design: species or system human, MV4-11 + K-562 + COLO205 + SK-N-BE2 + OVCAR-8; conditions: read-out: apparent Kd, n = 1
# HCK = system: HCK; design: species or system human, MV4-11 + K-562 + COLO205 + SK-N-BE2 + OVCAR-8; conditions: read-out: apparent Kd, compound concentrations: 100 nM and 1000 nM (sheet 'Samples'), n = 1
# LCK = system: LCK; design: species or system human, MV4-11 + K-562 + COLO205 + SK-N-BE2 + OVCAR-8; conditions: read-out: apparent Kd, n = 1
# RET = system: RET; design: species or system human, MV4-11 + K-562 + COLO205 + SK-N-BE2 + OVCAR-8; conditions: read-out: apparent Kd; compound concentrations: 100 nM and 1000 nM (sheet 'Samples'), CATDS: 4.3035202568940403E-2; n = 1
# TNK1 = system: TNK1; design: species or system human, MV4-11 + K-562 + COLO205 + SK-N-BE2 + OVCAR-8; conditions: read-out: apparent Kd, n = 1
# YES1 = system: YES1; design: species or system human, MV4-11 + K-562 + COLO205 + SK-N-BE2 + OVCAR-8; conditions: read-out: apparent Kd, n = 1
# CLK1 = system: CLK1; design: species or system human, MV4-11 + K-562 + COLO205 + SK-N-BE2 + OVCAR-8; conditions: read-out: apparent Kd; compound concentrations:100 nM and 1000 nM (sheet 'Samples'); n = 1
# CSNK2A1;CSNK2A3 = system: CSNK2A1;CSNK2A3; design: species or system human, MV4-11 + K-562 + COLO205 + SK-N-BE2 + OVCAR-8; conditions: read-out: apparent Kd; compound concentrations:100 nM and 1000 nM (sheet 'Samples'); n = 1
# CSNK2A2 = system: CSNK2A2; design: species or system human, MV4-11 + K-562 + COLO205 + SK-N-BE2 + OVCAR-8; conditions: read-out: apparent Kd, n = 1
# PTK6 = system: PTK6; design: species or system human, MV4-11 + K-562 + COLO205 + SK-N-BE2 + OVCAR-8; conditions: read-out: apparent Kd; compound concentrations:100 nM and 1000 nM (sheet 'Samples'); n = 1
# RIPK3 = system: RIPK3; design: species or system human, MV4-11 + K-562 + COLO205 + SK-N-BE2 + OVCAR-8; conditions: read-out: apparent Kd, n = 1
# ACOX1 = system: ACOX1; design: species or system human, MV4-11 + K-562 + COLO205 + SK-N-BE2 + OVCAR-8; conditions: read-out: apparent Kd; compound concentrations: 100 nM and 1000 nM (sheet 'Samples'), CATDS: 3.3243349000795501E-2; n = 1
# Q6ZSR9 = Q6ZSR9 (human, UniProt Q6ZSR9); design: species or system MV4-11 + K-562 + COLO205 + SK-N-BE2 + OVCAR-8; conditions: read-out: apparent Kd; compound concentrations: 100 nM and 1000 nM (sheet 'Samples'), CATDS: 3.9115403920336002E-2; n = 1
# Sequence of Q6ZSR9 (Q6ZSR9 whole entry, looked up): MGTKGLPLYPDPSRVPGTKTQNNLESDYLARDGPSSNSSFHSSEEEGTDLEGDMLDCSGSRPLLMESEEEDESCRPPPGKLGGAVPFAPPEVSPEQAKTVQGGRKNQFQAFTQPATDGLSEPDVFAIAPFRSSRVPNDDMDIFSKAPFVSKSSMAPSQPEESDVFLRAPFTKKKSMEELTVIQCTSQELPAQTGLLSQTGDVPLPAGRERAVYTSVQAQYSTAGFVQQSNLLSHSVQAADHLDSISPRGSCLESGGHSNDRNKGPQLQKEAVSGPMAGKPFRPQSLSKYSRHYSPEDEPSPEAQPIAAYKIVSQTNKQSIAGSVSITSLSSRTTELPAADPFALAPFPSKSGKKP
# RIPK2 = system: RIPK2; design: species or system human, MV4-11 + K-562 + COLO205 + SK-N-BE2 + OVCAR-8; conditions: read-out: apparent Kd; compound concentrations: 100 nM and 1000 nM (sheet 'Samples'), CATDS: 0.252300510926462; n = 1
# [1] = compound concentrations:100 nM and 1000 nM (sheet 'Samples')
compound,measurement,setting,value
CC(C)c1nc(-c2cccc(NS(=O)(=O)c3c(F)cccc3F)c2F)c(-c2ccnc(Nc3ccc(N4CCOCC4)nc3)n2)s1 [GSK2008607A],potency estimated from few doses,"ABL1; compound concentrations: 100 nM and 1000 nM (sheet 'Samples'), CATDS: 2.52520437406713E-2",706 nM
same,potency estimated from few doses,"ABL2; compound concentrations: 100 nM and 1000 nM (sheet 'Samples'), CATDS: 7.58086527625733E-2",101 nM
same,potency estimated from few doses,"BCR; compound concentrations: 100 nM and 1000 nM (sheet 'Samples'), CATDS: 3.4777380085243399E-2",355 nM
same,potency estimated from few doses,"FYN; compound concentrations: 100 nM and 1000 nM (sheet 'Samples'), CATDS: 2.15624347754024E-2",1090 nM
same,potency estimated from few doses,"GAK; compound concentrations: 100 nM and 1000 nM (sheet 'Samples'), CATDS: 3.3626459583734003E-2",378 nM
same,potency estimated from few doses,HCK; CATDS: 2.4637154538395101E-2,751 nM
same,potency estimated from few doses,"LCK; compound concentrations: 100 nM and 1000 nM (sheet 'Samples'), CATDS: 4.60457501367081E-2",215 nM
same,potency estimated from few doses,RET,241 nM
same,potency estimated from few doses,"TNK1; compound concentrations: 100 nM and 1000 nM (sheet 'Samples'), CATDS: 8.7218482008179707E-2",82.7 nM
same,potency estimated from few doses,"YES1; compound concentrations: 100 nM and 1000 nM (sheet 'Samples'), CATDS: 2.6088425735390001E-2",653 nM
Nc1nc(N)c2nc(-c3ccccc3)[nH]c2n1 [SKF-12778],potency estimated from few doses,CLK1,1150 nM
same,potency estimated from few doses,CSNK2A1;CSNK2A3,1350 nM
same,potency estimated from few doses,CSNK2A2; [1],1100 nM
same,potency estimated from few doses,PTK6,1150 nM
same,potency estimated from few doses,YES1; [1],1040 nM
CC(C)c1nc(-c2ccc(F)c(NS(=O)(=O)c3c(F)cccc3F)c2)c(-c2ccnc(Nc3ccc(N4CCOCC4)nc3)n2)s1 [GSK1804250A],potency estimated from few doses,ABL1; [1],970 nM
same,potency estimated from few doses,ABL2; [1],126 nM
same,potency estimated from few doses,BCR; [1],954 nM
same,potency estimated from few doses,FYN; [1],944 nM
same,potency estimated from few doses,GAK; [1],600 nM
same,potency estimated from few doses,LCK; [1],342 nM
same,potency estimated from few doses,RIPK3; [1],2130 nM
same,potency estimated from few doses,TNK1; [1],328 nM
same,potency estimated from few doses,YES1; [1],679 nM
COc1ccc(C2=C(c3cn(C)c4ccccc34)C(=O)NC2=O)cc1OC [RO3206363-000],potency estimated from few doses,ACOX1,1570 nM
same,potency estimated from few doses,"CSNK2A2; compound concentrations: 100 nM and 1000 nM (sheet 'Samples'), CATDS: 3.3167701686651403E-2",1580 nM
same,potency estimated from few doses,HCK; CATDS: 3.6036002051639801E-2,1170 nM
same,potency estimated from few doses,Q6ZSR9,898 nM
Cc1ccc(NC(=O)Nc2ccccc2)cc1-c1ccc(C(=O)Nc2ccncc2)cc1 [GSK1398471A],potency estimated from few doses,HCK; CATDS: 0.185556916463613,507 nM
same,potency estimated from few doses,RIPK2,310 nM
same,potency estimated from few doses,"RIPK3; compound concentrations: 100 nM and 1000 nM (sheet 'Samples'), CATDS: 0.107109560808048",1620 nM
same,potency estimated from few doses,"YES1; compound concentrations: 100 nM and 1000 nM (sheet 'Samples'), CATDS: 0.19959075009265401",448 nM
